Experimental findings from PubChem BioAssay are described below.

SMILES strings stand for the structures. Active and inactive are the calls of the source.

A short description of assay [1]: small molecules captured by biotinylated probe aFSTL3 – biochemical, small-molecule microarray, fluorescence 635/667, stem cell growth factor project, primary screen (AID 1064).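 Also: measures binding of the biotinylated anti-FSTL3 antibody to printed compounds.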 The following applies: higher = more signal.
Assay [2] in a line: binders from COS7 lysate, DM2A8 probe, primary screen, torsin A project, cell lysate, small-molecule microarray, fluorescence 635/667 (AID 1065). The settings on record: higher = more signal, COS7 lysate expressing mutant human TOR1A.
A short description of assay [3]: small molecules captured by biotinylated probe aFGF2 – biochemical, small-molecule microarray, fluorescence 635/667, stem cell growth factor project, primary screen (AID 1067).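 Also: measures binding of biotinylated aFGF2 protein to printed compounds on slides; z-score merges feature fluorescence and signal-to-noise across triplicate slides.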 The settings on record: higher = more signal.
Assay [4] can be described thus: small molecules captured by biotinylated probe aFGF10 – biochemical, small-molecule microarray, fluorescence 635/667, stem cell growth factor project, primary screen (AID 1071).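 Also: score merges 667 nm spot intensity and signal to noise from triplicate slides.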 The settings on record: higher = more signal.
In assay [5] the target is Neurogenic locus notch homolog protein 2 (Homo sapiens) (UniProt Q04721). Briefly: small molecules binding Notch2 protein – biochemical, small-molecule microarray, 635 nm fluorescence, stem cell growth factors, primary screen (AID 1073). The settings on record: higher = more signal.
For assay [6], the target named is Pro-neuregulin-1, membrane-bound isoform (Homo sapiens) (UniProt Q02297). As to the kind of experiment: small molecules binding neuregulin-1 protein – biochemical, small-molecule microarray, fluorescence 635/667, psychiatric disease protein project, primary screen (AID 1075).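 Also: score combines 667 nm spot fluorescence with signal to noise.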 The following applies: NRG1 binding, 635 nm fluorescence, higher = more signal.
Sequence of Pro-neuregulin-1, membrane-bound isoform (Homo sapiens) (Q02297 whole entry, looked up, the tested form may be a part, canonical isoform): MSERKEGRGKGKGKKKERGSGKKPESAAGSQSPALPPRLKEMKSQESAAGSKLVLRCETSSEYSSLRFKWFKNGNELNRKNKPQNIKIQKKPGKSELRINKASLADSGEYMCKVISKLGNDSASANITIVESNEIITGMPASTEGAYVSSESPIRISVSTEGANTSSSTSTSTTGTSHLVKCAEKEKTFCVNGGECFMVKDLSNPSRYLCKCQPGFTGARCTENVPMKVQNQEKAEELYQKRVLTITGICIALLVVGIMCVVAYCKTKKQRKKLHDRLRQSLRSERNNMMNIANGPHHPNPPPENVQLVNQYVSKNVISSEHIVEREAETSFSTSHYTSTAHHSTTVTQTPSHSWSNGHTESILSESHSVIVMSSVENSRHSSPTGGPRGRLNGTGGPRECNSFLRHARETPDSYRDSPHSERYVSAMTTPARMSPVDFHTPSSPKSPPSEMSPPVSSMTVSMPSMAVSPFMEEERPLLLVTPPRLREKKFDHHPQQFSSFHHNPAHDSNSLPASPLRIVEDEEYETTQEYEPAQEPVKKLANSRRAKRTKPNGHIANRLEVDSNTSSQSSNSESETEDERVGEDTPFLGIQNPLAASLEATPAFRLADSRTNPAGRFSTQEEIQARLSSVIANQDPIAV
In assay [7] the test system is Neuregulin-1 EGF-like domain. As to the kind of experiment: small molecules binding NRG1 EGF domain – biochemical, small-molecule microarray, 635 nm fluorescence, primary screen (AID 1081).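 Also: binding of the protein to compounds printed on small-molecule microarray slides.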 The following applies: higher = more signal.
Assay [8] is described as follows: FRG1 expression reporter modulators in myotubes – cell-based, C2C12 myotubes, firefly/Renilla luciferase, luminescence, FRG1 inhibition for FSHD, primary screen (AID 1084). The settings on record: FRG1 promoter luciferase, higher = more signal, called active from +8 up or from −8 down.
A short description of assay [9]: small molecules captured by biotinylated probe aFST – biochemical, small-molecule microarray, fluorescence 635/667, stem cell growth factor project, primary screen (AID 1086).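 Also: score merges 667 nm fluorescence with signal-to-noise of each printed compound spot.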 The settings on record: higher = more signal.
Assay [10] in a line: binders of probe aHhip on microarray, primary screen, stem cell growth factor project, biochemical, small-molecule microarray, fluorescence 635/667 (AID 1087).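 Also: score merges spot fluorescence at 667nm with spot signal to noise ratio.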 The following applies: higher = more signal.
Assay [11] concerns PRMT1 (protein arginine N-methyltransferase 1). As to the kind of experiment: small molecules binding arginine methyltransferase PRMT1 – biochemical, small-molecule microarray, 635 nm fluorescence, primary screen (AID 1088).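 Also: binding of Prmt1 protein to compounds spotted on small-molecule microarray slides.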 The following applies: higher = more signal.
The nature of assay [12]: growth effects on S. cerevisiae YJM789 – YJM789 clinical isolate, OD600, 24 h, basal, primary screen (AID 1089).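 Also: growth of clinical yeast isolate S. cerevisiae YJM 789 seeded 1000 cells per well; test concentration not given here.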 The following applies: higher = more signal, called active from +8 up or from −8 down.
Assay [13] in a line: S. pombe growth modifiers, basal conditions – strain 972, OD600, 24 h, no modulator, primary screen (AID 1090).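 Also: basal condition with compound alone and no growth modifier present; test concentration not given here.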 The settings on record: S. pombe 972 growth, higher = more signal, called active from +8 up or from −8 down.
Assay [14] in a line: budding yeast growth modifiers under rapamycin – strain BY4716, OD600, 96 h, primary screen (AID 1091). Also: test concentration not given here. The following applies: S. cerevisiae BY4716 + rapamycin, higher = more signal, called active from +8 up or from −8 down.
The target of assay [15] is Torsin-1A-interacting protein 2 (Homo sapiens) (UniProt Q8NFQ8). Briefly: small molecules binding lysate-expressed LULL1 – cell lysate, human LULL1 lysate, 635/667 nm fluorescence, primary screen (AID 1092).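 Also: probe is lysate of COS7 cells overexpressing human LULL1; score merges per-feature 667 nm fluorescence with signal-to-noise.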 The following applies: small-molecule microarray, hLULL1 lysate binding, 635 nm fluorescence; higher = more signal.
Sequence of Torsin-1A-interacting protein 2 (Homo sapiens) (Q8NFQ8 whole entry, looked up): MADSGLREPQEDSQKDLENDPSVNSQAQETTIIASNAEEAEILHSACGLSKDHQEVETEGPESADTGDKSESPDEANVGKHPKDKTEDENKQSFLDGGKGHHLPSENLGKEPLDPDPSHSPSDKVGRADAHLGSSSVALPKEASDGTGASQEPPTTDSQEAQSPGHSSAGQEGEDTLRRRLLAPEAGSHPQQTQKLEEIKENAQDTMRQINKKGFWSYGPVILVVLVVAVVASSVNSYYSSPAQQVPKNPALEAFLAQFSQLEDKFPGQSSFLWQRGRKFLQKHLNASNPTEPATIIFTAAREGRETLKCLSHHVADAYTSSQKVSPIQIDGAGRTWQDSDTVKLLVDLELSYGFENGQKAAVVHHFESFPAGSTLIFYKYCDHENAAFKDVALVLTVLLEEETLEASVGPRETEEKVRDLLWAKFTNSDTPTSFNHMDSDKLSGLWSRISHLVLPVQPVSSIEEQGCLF
Assay [16] in a line: optical density change of DRC41 E. coli – strain DRC41, OD650, 24 h, E. coli filamentation project, primary screen (AID 1093).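 Also: MC1000 strain lacking acrAB efflux and sulA so SOS filamentation is blocked; test concentration not given here.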 The settings on record: E. coli DRC41 growth, higher = more signal, called active from +8 up or from −8 down.
A short description of assay [17]: probe aLefty2 binding to arrayed compounds – biochemical, biotinylated probe, 635/667 nm fluorescence, primary screen (AID 1094).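 Also: score merges spot fluorescence near 667 nm with spot signal-to-noise ratio.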 The following applies: small-molecule microarray, higher = more signal.
The test system of assay [18] is Noggin (protein binding on small-molecule microarray). Briefly: small molecules binding Noggin protein – biochemical, 635/667 nm fluorescence, primary screen (AID 1095).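 Also: score merges 667 nm feature fluorescence with signal to noise over triplicate slides.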 The settings on record: 635 nm fluorescence, higher = more signal.
Assay [19] addresses Neurogenic locus notch homolog protein 3 (Homo sapiens) (UniProt Q9UM47). As to the kind of experiment: small molecules binding NOTCH3 protein – biochemical, 635/667 nm fluorescence, primary screen (AID 1096). The following applies: small-molecule microarray, 635 nm fluorescence, higher = more signal.
The nature of assay [20]: probe aEGFR binding to arrayed compounds – biochemical, biotinylated probe, 635/667 nm fluorescence, primary screen (AID 1097).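 Also: probe is a biotinylated anti-EGFR antibody binding compounds printed on slides; score combines fluorescence near 667 nm and signal to noise of each spot.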 The following applies: small-molecule microarray, higher = more signal.

Sequence of Neurogenic locus notch homolog protein 3 (Homo sapiens) (Q9UM47 whole entry, looked up): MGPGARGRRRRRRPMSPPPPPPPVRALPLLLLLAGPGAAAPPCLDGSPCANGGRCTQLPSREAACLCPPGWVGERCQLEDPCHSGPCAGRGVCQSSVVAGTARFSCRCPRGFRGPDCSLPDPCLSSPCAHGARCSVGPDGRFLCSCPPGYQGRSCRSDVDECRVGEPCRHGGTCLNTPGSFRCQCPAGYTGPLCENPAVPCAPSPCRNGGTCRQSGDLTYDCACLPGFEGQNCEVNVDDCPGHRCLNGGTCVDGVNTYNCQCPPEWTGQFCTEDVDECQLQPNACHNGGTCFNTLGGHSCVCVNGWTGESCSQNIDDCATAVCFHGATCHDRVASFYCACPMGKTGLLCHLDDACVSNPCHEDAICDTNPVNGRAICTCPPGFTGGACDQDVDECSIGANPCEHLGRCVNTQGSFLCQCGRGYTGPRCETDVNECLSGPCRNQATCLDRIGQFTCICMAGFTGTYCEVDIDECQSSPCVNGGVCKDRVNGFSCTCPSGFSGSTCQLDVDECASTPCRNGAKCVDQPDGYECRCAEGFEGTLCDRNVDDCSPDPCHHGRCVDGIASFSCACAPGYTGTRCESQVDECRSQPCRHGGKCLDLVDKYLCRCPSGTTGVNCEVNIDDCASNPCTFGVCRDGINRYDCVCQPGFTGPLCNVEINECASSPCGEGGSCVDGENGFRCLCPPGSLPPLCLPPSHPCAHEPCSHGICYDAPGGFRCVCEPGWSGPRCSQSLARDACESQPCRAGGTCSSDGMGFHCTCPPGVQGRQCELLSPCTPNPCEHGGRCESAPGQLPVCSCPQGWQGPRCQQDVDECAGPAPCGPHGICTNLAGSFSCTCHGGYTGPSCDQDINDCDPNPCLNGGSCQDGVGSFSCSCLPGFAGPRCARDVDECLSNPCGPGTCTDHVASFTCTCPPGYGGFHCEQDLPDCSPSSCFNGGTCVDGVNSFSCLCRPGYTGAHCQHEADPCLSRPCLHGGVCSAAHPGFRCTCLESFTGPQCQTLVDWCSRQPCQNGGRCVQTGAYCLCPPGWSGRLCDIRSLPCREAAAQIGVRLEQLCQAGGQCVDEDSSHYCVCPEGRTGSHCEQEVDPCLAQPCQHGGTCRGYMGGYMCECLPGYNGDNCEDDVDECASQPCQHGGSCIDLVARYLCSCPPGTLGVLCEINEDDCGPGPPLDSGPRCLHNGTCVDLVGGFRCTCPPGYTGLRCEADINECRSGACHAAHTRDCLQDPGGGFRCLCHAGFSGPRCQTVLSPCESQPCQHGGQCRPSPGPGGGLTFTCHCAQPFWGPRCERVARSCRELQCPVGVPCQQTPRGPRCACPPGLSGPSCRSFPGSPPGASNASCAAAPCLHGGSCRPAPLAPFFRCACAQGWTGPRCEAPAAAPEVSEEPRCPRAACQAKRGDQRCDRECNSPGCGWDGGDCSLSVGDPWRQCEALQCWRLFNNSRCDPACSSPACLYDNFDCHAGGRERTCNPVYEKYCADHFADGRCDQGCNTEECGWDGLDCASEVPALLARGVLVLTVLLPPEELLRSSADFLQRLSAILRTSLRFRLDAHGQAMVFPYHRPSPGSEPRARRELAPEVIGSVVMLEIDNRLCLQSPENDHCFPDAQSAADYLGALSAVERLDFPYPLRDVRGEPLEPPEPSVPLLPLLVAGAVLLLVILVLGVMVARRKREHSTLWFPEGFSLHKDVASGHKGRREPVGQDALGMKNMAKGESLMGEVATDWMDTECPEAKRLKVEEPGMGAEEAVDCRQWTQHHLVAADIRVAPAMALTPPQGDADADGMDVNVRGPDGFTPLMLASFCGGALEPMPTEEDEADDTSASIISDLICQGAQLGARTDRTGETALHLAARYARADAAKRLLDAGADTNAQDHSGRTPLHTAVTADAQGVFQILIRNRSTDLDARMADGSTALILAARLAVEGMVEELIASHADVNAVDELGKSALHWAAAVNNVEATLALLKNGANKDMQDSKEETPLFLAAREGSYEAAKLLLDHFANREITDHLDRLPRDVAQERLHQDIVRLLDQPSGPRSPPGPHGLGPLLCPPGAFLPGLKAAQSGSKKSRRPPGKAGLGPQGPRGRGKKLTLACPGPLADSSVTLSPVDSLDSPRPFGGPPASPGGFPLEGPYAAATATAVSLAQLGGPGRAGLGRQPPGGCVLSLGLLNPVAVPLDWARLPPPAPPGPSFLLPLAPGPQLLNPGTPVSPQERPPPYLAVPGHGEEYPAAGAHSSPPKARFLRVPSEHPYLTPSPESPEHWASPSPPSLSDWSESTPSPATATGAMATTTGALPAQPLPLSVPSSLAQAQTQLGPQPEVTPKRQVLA

`CO[C@H]1O[C@H](CO)[C@@H](OC(=O)Nc2ccc(Oc3ccccc3)cc2)[C@H](OC(=O)Nc2ccccc2)[C@H]1OC(=O)Nc1ccccc1`: the composite z-score in assay [1] turned out to be 0.096; in assay [2], 0.95; in [3], 0.0732; in [4], 1.16; in [5], 1.48; in [6] it was 1.3. The composite z-score in [7] is 1.39; in assay [9], 0.446; in assay [10], -0.0346; in assay [11], 1.55; in assay [15], 3.26; in [17] it was 0.286. The values for the composite z-score in assay [18], in assay [19] and in assay [20] were 0.7, 1.13 and 0.13, respectively. Besides, the z-score was 0.119 (inactive) in assay [8]; 1.48 (inactive) in assay [12]; 0.613 (inactive) in assay [13]; -1.75 (inactive) in assay [14]; 0.939 (inactive) in [16].
For `CC(=CC1CCCCC1)[C@@H](NC(=O)c1ccc(C(F)(F)F)cc1)c1ccc(-c2ccccc2)cc1`, the composite z-score in assay [1] was 0.21; in assay [2], -0.259; in assay [3], 0.0083; in assay [4], -0.0821; in [5] it was 0.0836; in [6], 1.02. Further, the composite z-score in assay [7] is -0.54; in assay [9], 0.112; in assay [10] it was 0.57; in assay [11] it was -0.211; in assay [15], -0.192; in [17], 0.0943. In addition, the composite z-score was 0.0323 in [18], -0.779 in assay [19] and 0.0353 in [20]. Moreover, the z-score in assay [8] was 0.235 (inactive); in assay [12], 0.537 (inactive); in assay [13] it was -0.91 (inactive); in assay [14], -0.938 (inactive); in [16], -1.33 (inactive).
As to `COc1ccc([Si](C)(C)[C@H]2[C@H](CCn3cc([C@H](O)c4ccccc4)nn3)O[C@@]3(C(=O)N(Cc4cccc(N5CCC5=O)c4)c4ccccc43)[C@@H]2C)cc1`, the composite z-score was 0.386 in [1]; 0.238 in assay [2]; -0.0894 in assay [3]; 0.164 in assay [4]; -0.404 in [5]; -0.0001 in assay [6]. For the same compound, the composite z-score in assay [7] is 0.557; in assay [9] it was -0.0509; in assay [10], -0.191; in [11], 0.423; in [15], 0.276; in assay [17] it was -0.196. Further, the values for the composite z-score in assay [18], in assay [19] and in assay [20] were 0.806, 0.349 and -0.167, respectively. Also, the z-score is -1.99 (inactive) in assay [8]; -1.89 (inactive) in assay [12]; 0.399 (inactive) in [13]; 1.82 (inactive) in [14]; 1.41 (inactive) in assay [16].
For the compound `[N-]=[N+]=NCc1ccccc1C[C@]1(C(=O)NCCN2CCOCC2)N=C(c2ccc(OCCCO)cc2)O[C@H]1c1ccccc1N=[N+]=[N-]`, the composite z-score in assay [1] amounted to 0.446; in [2], 0.57; in assay [3], 0.0618; in assay [4] it was 0.855; in assay [5], 1.57; in assay [6] it was 1.6. Besides, the composite z-score is 1.29 in assay [7]; 1.25 in assay [9]; -0.236 in assay [10]; 1.56 in assay [11]; 2.73 in assay [15]; 0.149 in assay [17]. The composite z-score is -0.0313 in assay [18], 1.1 in assay [19] and 0.0488 in assay [20]. Besides, the z-score in [8] is -0.653 (inactive); in assay [12], -0.886 (inactive); in assay [13] it was 0.246 (inactive); in assay [14], 2.86 (inactive); in assay [16], 1.16 (inactive).
For `COCCOC(=O)N1C(=O)[C@@]2(c3cc(C#CCNC(N)=O)ccc31)[C@H](c1ccc(O)cc1)N1[C@H](c3ccccc3)[C@H](c3ccccc3)OC(=O)[C@H]1[C@@H]2C(=O)NC[C@H](O)c1ccccc1`, the composite z-score worked out at 0.134 in assay [1]; 1.16 in assay [2]; 0.109 in [3]; 0.846 in assay [4]; 1.01 in [5]; 0.743 in [6]. The composite z-score in assay [7] was found to be 0.866; in [9], 1.55; in assay [10], 0.127; in assay [11], 1.55; in assay [15], 1.62; in assay [17], 0.434. For the same compound, the composite z-score in assay [18] was 0.664; in [19] it was 1.06; in [20], 0.0586. Also, the z-score is -0.463 (inactive) in assay [8]; 0.71 (inactive) in [12]; 1.2 (inactive) in assay [13]; 0.611 (inactive) in assay [14]; -0.675 (inactive) in [16].
